In PubChem BioAssay (NCI):
About 83,000 compounds went through this panel and 20% of them were active in at least one assay; those are over-represented in the sample as a whole.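 Activity criterion: percent growth below 10, measured after cells in 96-well plates were exposed to a single compound concentration for 48 hours.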 Calls of active or inactive are those of the source.

Columns and labels:
Test in all cases: NCI-60 one-dose screen, 48 h (100 = growth as untreated, 0 = no growth, -100 = all killed)
Conditions in all cases: 10 µM
HCT-15 colon = tested on: HCT-15 colon
HT29 colon = tested on: HT29 colon
SNB-75 CNS = tested on: SNB-75 CNS
SNB-19 CNS = tested on: SNB-19 CNS
U251 CNS = tested on: U251 CNS
PC-3 prostate = tested on: PC-3 prostate
SK-MEL-5 melanoma = tested on: SK-MEL-5 melanoma
LOX IMVI melanoma = tested on: LOX IMVI melanoma
SK-MEL-28 melanoma = tested on: SK-MEL-28 melanoma
UACC-62 melanoma = tested on: UACC-62 melanoma

Measured: growth

O=S(=O)(Nc1ncccn1)c1ccc(-n2c(-c3ccccc3)nc(-c3ccccc3)c2-c2ccccc2)cc1
inactive: HCT-15 colon 80.7% | HT29 colon 105% | SNB-75 CNS 77.2% | SNB-19 CNS 82.3% | U251 CNS 81.5% | PC-3 prostate 67.8% | SK-MEL-5 melanoma 76.1% | LOX IMVI melanoma 85.7% | SK-MEL-28 melanoma 105%

COc1cc2oc(-c3cccc(C(=O)Nc4ccc(Cl)cc4)c3)cc(=O)c2c(OCCNC(=O)CNC(=O)OC(C)(C)C)c1OC
inactive: HCT-15 colon 40.9% | HT29 colon 63.2% | SNB-75 CNS 74.9% | SNB-19 CNS 78.9% | U251 CNS 74.8% | PC-3 prostate 57.2% | UACC-62 melanoma 81% | SK-MEL-28 melanoma 69.4%

CCC(C)S(=O)(=O)c1oc(-c2ccc(C)cc2)nc1S(=O)(=O)c1ccccc1 (stereo not given)
active: HCT-15 colon -72.2% | HT29 colon -71.5% | SNB-75 CNS 3.57% | SNB-19 CNS 0.128% | U251 CNS -95.9% | PC-3 prostate -60.5% | UACC-62 melanoma -94.2% | LOX IMVI melanoma -94% | SK-MEL-28 melanoma -99.8%

Cc1cc(=O)oc2cc(OCCCCOc3ccc(/C=C/C(=O)Nc4cccc(Cl)c4)cc3)ccc12
inactive: HCT-15 colon 60.3% | HT29 colon 86.4% | SNB-75 CNS 87.7% | SNB-19 CNS 74.7% | U251 CNS 56.8% | PC-3 prostate 91.2% | SK-MEL-5 melanoma 60.6% | LOX IMVI melanoma 64.4% | SK-MEL-28 melanoma 86.8%

O=C(c1ccc(O)cc1)C1[C@H](c2ccc(Br)cc2)[C@@H](c2ccccc2)NC12C(=O)Nc1ccccc12 (stereo not given in full)
inactive: HCT-15 colon 24.6% | SNB-75 CNS 46.5% | SNB-19 CNS 47.8% | U251 CNS 22% | PC-3 prostate 32.1% | UACC-62 melanoma 50.9%
active: HT29 colon -9.34% | LOX IMVI melanoma -96.9%

COc1ccc(-c2nc(Nc3ccccc3S(N)(=O)=O)c3ccccc3n2)cc1
active: HT29 colon 8.94% | U251 CNS 3.82% | LOX IMVI melanoma -79.9%
inactive: HCT-15 colon 28.1% | SNB-75 CNS 109% | SNB-19 CNS 57.7% | PC-3 prostate 55.6% | UACC-62 melanoma 56.5% | SK-MEL-28 melanoma 76.7%

N#Cc1c(NC(=O)c2ccc(C(F)(F)F)c(Cl)c2)sc2c1CCC(=O)C2
active: HCT-15 colon -62.3% | HT29 colon -25.8% | SNB-75 CNS -37.7% | SNB-19 CNS -55.3% | U251 CNS -84.7% | PC-3 prostate -10.2% | SK-MEL-5 melanoma -98.8% | LOX IMVI melanoma -52.6% | SK-MEL-28 melanoma -83.4%

CC1(C)CC[C@]2(C(=O)NCCCNCCCCNCCCN)CC[C@]3(C)C(=CC[C@@H]4[C@@]5(C)Cc6c([nH]c7ccccc67)C(C)(C)[C@@H]5CC[C@]43C)[C@H]2C1
inactive: HCT-15 colon 85% | HT29 colon 92.4% | SNB-75 CNS 101% | SNB-19 CNS 57.9% | U251 CNS 89.5% | PC-3 prostate 65.8% | UACC-62 melanoma 116% | LOX IMVI melanoma 92.6% | SK-MEL-28 melanoma 102%

O=c1c2ccccc2nc(COc2ccccc2)n1/N=C/c1ccc(N2CCOCC2)cc1
inactive: HCT-15 colon 80.8% | HT29 colon 93.8% | SNB-75 CNS 43.9% | U251 CNS 51.5% | PC-3 prostate 75.6% | UACC-62 melanoma 69.4% | LOX IMVI melanoma 69.6% | SK-MEL-28 melanoma 83.3%
active: SNB-19 CNS 3.55%

CC1(c2ccccc2)NC(=O)N(CC(=O)Nc2ccc(C(=O)/C=C/c3ccccc3)cc2)C1=O (stereo not given)
active: HCT-15 colon 2.92% | HT29 colon -23% | U251 CNS -15.2% | LOX IMVI melanoma -72%
inactive: SNB-75 CNS 72.1% | SNB-19 CNS 66.1% | PC-3 prostate 31.6% | UACC-62 melanoma 36.5% | SK-MEL-28 melanoma 62.3%

Cc1ccc(CNC(=O)Cc2ccc3c(c2)CN(C2CCC(=O)NC2=O)C3=O)cc1 (stereo not given)
inactive: HT29 colon 24.6% | U251 CNS 55.5% | PC-3 prostate 10.4% | UACC-62 melanoma 40.6% | LOX IMVI melanoma 71.4% | SK-MEL-28 melanoma 22%
active: HCT-15 colon -20.1% | SNB-75 CNS -16.8% | SNB-19 CNS 4%

COc1csc(/C=N/NC(=O)c2[nH]c3ccc(Br)cc3c2-c2ccccc2)c1
inactive: SNB-19 CNS 29.1% | PC-3 prostate 14.9% | UACC-62 melanoma 20.3% | LOX IMVI melanoma 12.6% | SK-MEL-28 melanoma 35.3%
active: HCT-15 colon 0.545% | HT29 colon -30.8% | SNB-75 CNS 4.17% | U251 CNS 9.71%

O=C(O)CCCCCCCCCCN1C(=O)/C(=C/c2cnc(-c3ccccc3)s2)SC1=S
inactive: HCT-15 colon 80.7% | HT29 colon 126% | SNB-75 CNS 124% | SNB-19 CNS 100% | U251 CNS 59.5% | PC-3 prostate 95% | LOX IMVI melanoma 32.1%

O=C(CNc1nc(-c2ccccc2)cs1)Nc1ccc([N+](=O)[O-])cc1Cl
active: HCT-15 colon 1.43% | SK-MEL-5 melanoma 8.63% | LOX IMVI melanoma -11.1%
inactive: HT29 colon 34.8% | SNB-75 CNS 82.3% | U251 CNS 15.8% | PC-3 prostate 38.2% | UACC-62 melanoma 20.5%

COc1ccc(N(C)c2cc(C#N)nc3ccccc23)cc1/C=C/C(=O)NO
active: HCT-15 colon -59.4% | HT29 colon -19.5% | SNB-75 CNS -24.6% | SNB-19 CNS -44.5% | U251 CNS -51% | PC-3 prostate -9.99% | LOX IMVI melanoma -97.6%

CCOc1ccc(/C=N/NC(=O)Cn2nc(Cc3ccccc3)c3onc(C)c3c2=O)cc1
active: SNB-75 CNS -23.7% | SNB-19 CNS -3.49% | U251 CNS -21.4%
inactive: HCT-15 colon 63.1% | HT29 colon 42% | SK-MEL-5 melanoma 68.3% | UACC-62 melanoma 36.9% | LOX IMVI melanoma 14.2% | SK-MEL-28 melanoma 54.3%

CN(C)c1ccc(/C=C/C(=O)c2ccc(NC(=O)CN3C(=O)NC(C)(c4ccccc4)C3=O)cc2)cc1 (stereo not given)
inactive: HCT-15 colon 26.9% | HT29 colon 19.5% | SNB-75 CNS 80.6% | SNB-19 CNS 70.5% | U251 CNS 46% | PC-3 prostate 43.3% | LOX IMVI melanoma 41.4% | SK-MEL-28 melanoma 70.7%

Cc1cc2c(c(O)c1Br)-c1ncoc1C(=O)[C@]1(C)CC[C@H](C(C)C)[C@H]21
inactive: SNB-75 CNS 59.6% | SNB-19 CNS 45% | U251 CNS 26.7% | UACC-62 melanoma 33.1% | LOX IMVI melanoma 35.6% | SK-MEL-28 melanoma 46.6%
active: HCT-15 colon 7.31% | HT29 colon 5.42% | SK-MEL-5 melanoma -29.9%

NS(=O)(=O)c1ccc(NC(=O)CSc2ccc(-c3ccc(Cl)cc3)nn2)c(Br)c1
inactive: HCT-15 colon 54.1% | HT29 colon 64.7% | SNB-75 CNS 42.3% | SNB-19 CNS 27% | SK-MEL-5 melanoma 68.8% | UACC-62 melanoma 65.4% | LOX IMVI melanoma 19.7% | SK-MEL-28 melanoma 79.5%
active: U251 CNS -25.6%

CC(=O)c1cc(C(=O)N2c3ccccc3Sc3ccccc32)n2ccc(C)cc12
active: SK-MEL-5 melanoma -36.3% | LOX IMVI melanoma -40%
inactive: HCT-15 colon 10.5% | HT29 colon 32.7% | SNB-75 CNS 83.1% | SNB-19 CNS 49.8% | U251 CNS 36.1% | UACC-62 melanoma 23.8% | SK-MEL-28 melanoma 48.7%

COc1ccc(NC(=O)Cn2c(/C=C/c3ccc(N(C)C)cc3)nc3ccccc3c2=O)cc1
inactive: HCT-15 colon 57% | HT29 colon 44.7% | SNB-75 CNS 84.1% | SNB-19 CNS 70.7% | U251 CNS 23% | SK-MEL-5 melanoma 30.7% | UACC-62 melanoma 40.9% | LOX IMVI melanoma 13.8% | SK-MEL-28 melanoma 45.6%

N#Cc1c(NC(=O)c2ccc(C(F)(F)F)cc2C(F)(F)F)sc2c1CCC(=O)C2
inactive: SNB-75 CNS 26.4%
active: HCT-15 colon -66% | HT29 colon -57% | SNB-19 CNS 6.86% | U251 CNS 8.82% | SK-MEL-5 melanoma -97.6% | UACC-62 melanoma -89.5% | LOX IMVI melanoma -15.1% | SK-MEL-28 melanoma -86.2%

Cc1ccc(/C(CSc2nnc(-c3c[nH]c4ccccc34)n2-c2ccccc2)=N/O)cc1
active: HCT-15 colon -62.4% | HT29 colon 6.35% | SNB-75 CNS -44.2% | SNB-19 CNS -18.5% | UACC-62 melanoma -52.6% | LOX IMVI melanoma -88.2%
inactive: U251 CNS 10.4% | SK-MEL-5 melanoma 34.1% | SK-MEL-28 melanoma 62.5%

O=C(CNc1nc(-c2ccccc2)cs1)Nc1cccc(Cl)c1
active: HCT-15 colon 5.51% | LOX IMVI melanoma 7.96%
inactive: HT29 colon 32.1% | SNB-75 CNS 50.2% | SNB-19 CNS 51% | U251 CNS 26.9% | SK-MEL-5 melanoma 35.5% | UACC-62 melanoma 19.8% | SK-MEL-28 melanoma 42.8%

CN1CCN(c2ccc(Nc3nc(NCCCNC(=O)c4ccc(Cl)cc4)c4sccc4n3)cc2)CC1
inactive: HCT-15 colon 26.8% | HT29 colon 35.4% | SNB-75 CNS 99.5% | U251 CNS 44.6% | PC-3 prostate 61.6% | SK-MEL-5 melanoma 72.4% | UACC-62 melanoma 86% | LOX IMVI melanoma 59.7%

CN1C(=O)N(C)C2SC(N/N=C/C=C/c3ccccc3)=NC21 (stereo not given)
inactive: HCT-15 colon 37.2% | HT29 colon 73.2% | SNB-75 CNS 89.7% | SNB-19 CNS 72.5% | U251 CNS 79.2% | SK-MEL-5 melanoma 57.9% | UACC-62 melanoma 41.7% | LOX IMVI melanoma 68.1% | SK-MEL-28 melanoma 69.5%

CC1=C(C(=O)OC(C)C)C(c2ccc(O)cc2)NC(=S)N1 (stereo not given)
inactive: HCT-15 colon 102% | HT29 colon 108% | SNB-75 CNS 217% | SNB-19 CNS 101% | U251 CNS 102% | SK-MEL-5 melanoma 106% | UACC-62 melanoma 93.4% | LOX IMVI melanoma 94.4%

COc1ccc(-c2ccc(SCC(=O)Nc3ccc(C#N)cc3)nn2)cc1
inactive: HCT-15 colon 97.3% | HT29 colon 130% | SNB-75 CNS 93.7% | SNB-19 CNS 64.9% | U251 CNS 70.7% | SK-MEL-5 melanoma 94.4% | UACC-62 melanoma 72.3% | LOX IMVI melanoma 84.7% | SK-MEL-28 melanoma 97.7%

Cc1nn(-c2ccccc2)c2ncn(CC(=O)N/N=C/c3c[nH]c4ccccc34)c(=O)c12
inactive: HCT-15 colon 89.2% | HT29 colon 99.5% | SNB-75 CNS 78.5% | SNB-19 CNS 91.5% | U251 CNS 83.8% | UACC-62 melanoma 80.7% | LOX IMVI melanoma 84.4% | SK-MEL-28 melanoma 114%
